# Compound activity deposited in PubChem by The Scripps Research Institute Molecular Screening Center.
# GALR2 blocker – blocks the human galanin receptor 2 | O43603 | GALR2-expressing cells, antagonist mode | inhibition, % at 4 µM | hit rate 0.39% among 140,000 | AID 828;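 note: cells stimulated with galanin 1-16 at roughly its EC80; 0% = agonist challenge control and 100% = basal control without agonist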
# S1P3 antag-1 – blocks the human S1P3 receptor. Q99500. CHO S1P3 NFAT-BLA reporter, FRET fluorescence, antagonist mode. inhibition, % at 4.98 µM. hit rate 0.27% among 170,000;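 active = inhibition above the plate cutoff, the mean inhibition of test wells on that plate plus 3 SD, cut at about 28% in these data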;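 note: cells challenged with S1P at its EC80 of 0.8 µM; blue over green emission ratio from cleaved BLA substrate after 4 h stimulation; 0% = S1P-stimulated wells and 100% = unstimulated DMSO-only wells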
# GALR2 ag – activates the human galanin receptor 2; O43603; GALR2-expressing cells, agonist activation read-out; activation, % (no concentration beside the values); hit rate 0.48% among 140,000; AID 803; in the data active = activation above about 5%, passing the limit was not always enough;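 note: 0% = vehicle buffer wells and 100% = reference agonist at full effect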
# S1P4 antagonist – antagonists of human S1P4 receptor; S1P4-expressing cells, antagonist mode, reporter read-out; inhibition, % at 4.98 µM; hit rate 0.26% among 220,000; in the data active = inhibition above about 29%;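 note: 0% = wells stimulated with agonist and 100% = vehicle wells without agonist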
# Target sequence (O95977 whole entry, looked up): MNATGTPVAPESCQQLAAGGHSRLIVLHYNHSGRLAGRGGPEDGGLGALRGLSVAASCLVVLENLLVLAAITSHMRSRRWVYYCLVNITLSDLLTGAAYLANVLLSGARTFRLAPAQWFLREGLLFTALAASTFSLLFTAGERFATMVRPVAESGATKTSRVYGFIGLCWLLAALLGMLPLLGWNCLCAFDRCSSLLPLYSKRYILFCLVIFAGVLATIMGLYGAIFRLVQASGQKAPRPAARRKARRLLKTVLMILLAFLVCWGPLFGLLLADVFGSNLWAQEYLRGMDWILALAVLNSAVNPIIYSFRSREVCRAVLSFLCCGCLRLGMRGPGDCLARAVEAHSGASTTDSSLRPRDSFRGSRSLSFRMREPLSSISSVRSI
# S1P4 ag – human S1P4 receptor agonism; S1P4-expressing cell line, agonist reporter assay; activation, % at 4.98 µM; hit rate 0.35% among 220,000; AID 1509; in the data active = activation above about 11%;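 note: 0% = DMSO vehicle and 100% = reference agonist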
# S1P3 antag-2 – human S1P3 receptor antagonism, confirmation | shares compounds with S1P3 antag-1 | CHO S1P3 NFAT-BLA reporter, FRET, antagonist mode | inhibition, % at 4.98 µM | hit rate 30% among 240 | AID 1429;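 active = inhibition above the hit threshold that was computed for the earlier primary screen, cut at about 30% in these data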;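 note: 0% = S1P-stimulated wells and 100% = unstimulated DMSO-only wells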
# GALR2 blk conf – confirmation of human galanin receptor 2 (GALR2) antagonists | hit rate 60% among 480 | inhibition, % at 4 µM | shares compounds with GALR2 blocker | GALR2-expressing cells, antagonist mode, inhibition;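 note: cells stimulated with galanin at about its EC80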
# BLA inh counter – inhibits beta-lactamase reporter in GALR2 antagonist counterscreen; inhibition, % at 4.2 µM; CHO NFAT-BLA reporter, beta-lactamase FRET, thapsigargin-stimulated; hit rate 36% among 480; shares compounds with GALR2 blocker;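 active = inhibition above the mean inhibition across tested compounds plus 3 SD, cut at about 27% in these data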;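 note: 0% = 500 nM thapsigargin stimulated wells and 100% = unstimulated BSA only wells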
# * hit, by the source's call; . = no result given. Sampled rows, rich in hits. Any-hit rate of the full collection: about 1.3%. Cut-off read from the data, not from the text of the source, unless noted: active = inhibition above about 27%; inactive = the rest.
SMILES,GALR2 blocker,S1P3 antag-1,GALR2 ag,S1P4 antagonist,S1P4 ag,S1P3 antag-2,others
CC1CCc2c(sc3nc(C4CC4)nc(SCC(=O)NCc4ccco4)c23)C1 (stereo not drawn),.,18,.,.,.,.,
OC(CNC1CCCCC1)COCCOc1ccc(Br)cc1 (stereo not drawn),-4,13,-1,15,-1,.,
O=C(CCCC(=O)OCC(F)(F)C(F)F)Nc1ccccc1F,.,4,.,-2,1,.,
Cc1ccc(/C=N/Nc2ccc(C(=O)O)cc2)s1,.,42*,.,-30,1,-3,
CN(CC(=O)Nc1cccc2ccccc12)C(=O)/C=C/c1cccs1,6,-13,0,-15,1,.,
CCOC(=O)c1c(NC(=O)C[n+]2ccc(N(C)C)cc2)sc(C)c1C,.,5,.,-8,0,.,
CN(Cc1ccccc1)CC(O)COc1ccc(CNCCc2cccnc2)cc1 (stereo not drawn),.,31*,.,-8,-1,-14,
O=C(N/N=C\C=C\c1ccco1)C1COc2ccccc2O1 (stereo not drawn),.,28*,.,-4,-1,-9,
CCOc1ccc(C(=O)c2cc([N+](=O)[O-])ccc2N2CCOCC2)cc1,51*,33*,2,23,-1,19,GALR2 blk conf=30*;BLA inh counter=68*
O=[N+]([O-])c1ccc(C2=NN(c3ccccc3)C(c3ccco3)C2)cc1 (stereo not drawn),.,34*,.,12,0,46*,
Cc1cc(Nc2cccc(Cl)c2)nc(NCc2ccccc2)n1,31*,32*,0,-27,1,10,GALR2 blk conf=51*;BLA inh counter=25
CCCCCCCCn1ccc(=N)cc1,.,35*,.,2,0,-6,
CN1CCc2c(n(CC(O)CN3CCN(CCO)CC3)c3ccccc23)C1=O (stereo not drawn),.,41*,.,-29,2,-9,
Cc1cc(N/N=C/c2cccc(Cl)c2)nc(NCc2ccccc2)n1,-3,-2,-1,-6,0,.,
CCOC(=O)c1ccc(Oc2cn[nH]c2-c2ccc(O)cc2O)cc1,.,29*,.,2,1,-16,
C=CC[n+]1ccc(/C=C2\C=Cc3cc(C)ccc3N2CC)c2ccccc21,.,30*,.,-8,-2,39*,
CCCOc1ccc(/C=N\NC(=O)CCc2n[nH]c(=O)[nH]c2=O)cc1OC,.,29*,.,-9,-2,-12,
COc1ccc(-n2c(C)nc3sc4c(c3c2=O)CCC4)cc1,.,103*,.,5,-1,-9,
CCC(C)NC(=O)Cc1c(OC)ccc2cc(Br)ccc12 (stereo not drawn),.,33*,.,-8,2,-1,
NC1=NC(=Nc2cccc(S(=O)(=O)N3CCOCC3)c2)c2ccccc21,.,5,.,-5,-2,.,
COC(=O)C(=N/Nc1ccccc1C(=O)OC)/C(C)=N/O,.,-10,.,5,1,.,
CCOC(=O)CN1C(=O)C2Cc3ccccc3CN2C1=S (stereo not drawn),-9,.,-3,-25,3,.,
COc1cccc(CNC(=O)CCCCCn2c(=S)[nH]c3ccc(N4CCOCC4)cc3c2=O)c1,-3,64*,0,-16,1,-13,
CCCn1c(C)cc(/C=C(\C#N)C(=O)OCC(=O)Nc2ccc(OC)c(Cl)c2)c1C,-11,92*,-1,-14,3,-16,
Cc1cc(C)nc(/N=C(\N)Nc2ccc([N+](=O)[O-])cc2)n1,3,-18,0,-5,0,.,
SMILES,GALR2 blocker,S1P3 antag-1,GALR2 ag,S1P4 antagonist,S1P4 ag,S1P3 antag-2,others
CCCCNc1nc2ccccc2n1CC(=O)Nc1c(C)cccc1CC,-3,-16,0,-14,1,.,
CC(=O)CCC(=O)OCC(=O)Nc1ccc(SC(F)F)cc1,.,43*,.,20,-3,-10,
O=C(Cc1ccccc1)NC1CCS(=O)(=O)C1 (stereo not drawn),-13,.,0,-3,0,.,
Cc1nn(C(C)C(=O)NCc2ccco2)c(C)c1[N+](=O)[O-] (stereo not drawn),.,6,.,-3,4,.,
S=C(Nc1ccccc1)N1N=C(c2cccs2)CC1c1cccs1 (stereo not drawn),.,30*,.,-12,-2,8,
COc1cccc(CNC(=O)C(=O)NCC(c2ccco2)N2CCOCC2)c1 (stereo not drawn),-6,7,-2,-1,-2,.,
CCN1/C(=C/c2sc(-c3ccccc3C)c[n+]2C)Sc2ccccc21,.,36*,.,-9,1,38*,
CC(C)OC(=O)/C(=C\c1cccc2ccccc12)NC(=O)c1ccccc1,-9,37*,-1,12,1,24,
Fc1ccc(NC(=S)Nc2ccccc2N2CCOCC2)cc1Cl,.,-22,.,-7,3,.,
Cc1cccc(OCC(=O)Nc2ccc3c(c2)nc(CN2CCCCC2)n3C)c1,.,30*,.,-17,-1,-11,
COc1cc(C2C(C(C)=O)=C(C)Nc3ncnn32)ccc1O (stereo not drawn),-8,.,-2,-2,1,.,
CC(C)C(=O)NC(=S)Nc1ccc(S(=O)(=O)Nc2nccs2)cc1,.,28*,.,-26,-1,-20,
CCOC(=O)C1CCN(C(=O)CN(c2ccc(Oc3ccccc3)cc2)S(C)(=O)=O)CC1,.,-4,.,0,-1,.,
CN(C)CCNC(=O)Cc1ncc(C(F)(F)F)cc1Cl,.,-5,.,-8,2,.,
O=C(N/N=C/c1ccc(O)cc1)c1cc(C23CC4CC(CC(C4)C2)C3)[nH]n1,.,31*,.,12,0,35*,
O=C(Nc1ncn[nH]1)c1cccc(S(=O)(=O)N2CCOCC2)c1,.,2,.,-1,0,.,
COc1ccc(C2CC(c3ccccc3)=NN2C(=O)COC(=O)c2cccnc2)cc1 (stereo not drawn),-11,5,-2,-13,-2,.,
Nc1c(C(=O)NCCN2CCOCC2)c2nc3ccccc3nc2n1-c1ccc2c(c1)OCO2,-3,3,1,-17,1,.,
Cc1cc(NNC(=O)Nc2cccc(Cl)c2)nc2c1c(C)nn2C,.,32*,.,10,-1,14,
CCN1/C(=C/c2ccc3cc(C)ccc3[n+]2CC)Sc2ccccc21,46*,33*,0,-34,-2,34*,GALR2 blk conf=48*;BLA inh counter=49*
CCN(CC)CCN1C2=C(C(=O)CC(C)(C)C2)C(c2cccc(F)c2)C2=C1CC(C)(C)CC2=O,.,5,.,-8,1,.,
Cc1cc(/C=N/n2cnnc2)c(C)n1-c1ccc(Cl)cc1,-11,-25,0,-19,2,.,
C=CCN1C(=O)C(CC(=O)Nc2ccc(OCCC)cc2)N(CCCN2CCN(Cc3ccccc3)CC2)C1=S (stereo not drawn),.,38*,.,-3,-1,0,
CCS(=O)(=O)N1CCN(c2ccccn2)CC1,6,.,-3,-2,1,.,
O=C(c1ccco1)N1CCN(S(=O)(=O)/C=C/c2ccccc2)CC1,.,30*,.,-22,1,-18,
